# Screening results (PubChem)
# Compounds with a hit are over-represented: about 22% of the library has one in this group of screens.
# CYP2C9 act – CYP2C9 (human) activation; activation factor at 5 µM; P11712; AID 1024; recombinant CYP2C9, luciferin-H conversion, luminescence; active compounds read high; factor 1 = untreated enzyme, 0 = blocked; hit rate 1.4% among 96,000;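 active = activation factor of 2 or more for CYP2C9 at a 5 µM dose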;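 note: 0 = sulfaphenazole-blocked wells and 1 = vehicle-only wells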
# Target sequence (P11712 whole entry, looked up): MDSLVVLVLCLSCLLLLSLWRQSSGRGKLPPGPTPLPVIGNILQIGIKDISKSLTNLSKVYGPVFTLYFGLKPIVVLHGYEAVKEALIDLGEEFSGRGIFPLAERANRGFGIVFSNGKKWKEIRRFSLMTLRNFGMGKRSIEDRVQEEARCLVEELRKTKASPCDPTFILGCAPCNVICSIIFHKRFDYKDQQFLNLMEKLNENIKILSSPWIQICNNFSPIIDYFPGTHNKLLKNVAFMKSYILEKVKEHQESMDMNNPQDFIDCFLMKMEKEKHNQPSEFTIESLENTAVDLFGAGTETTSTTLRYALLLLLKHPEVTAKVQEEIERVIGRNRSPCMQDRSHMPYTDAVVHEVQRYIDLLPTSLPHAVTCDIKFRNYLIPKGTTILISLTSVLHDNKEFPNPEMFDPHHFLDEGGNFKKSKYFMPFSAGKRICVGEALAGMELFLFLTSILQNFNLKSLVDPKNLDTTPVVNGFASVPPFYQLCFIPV
# CYP2C19 inhib – blocks human cytochrome P450 2C19 | CYP2C19 Supersomes, luciferin-H EGE luminescence, 30 min | inhibition, % at 5 µM | hit rate 21% among 96,000 | AID 778;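 active = CYP2C19 inhibition above a set limit at 5 µM in the primary screen, cut at about 50% in these data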;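 note: plate controls were negative control wells for no effect and 2.5 mM tranylcypromine positive control for full effect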
# CYP2C9 inh – blocks human cytochrome P450 2C9 | P11712 | CYP2C9 Supersomes, luciferin-H conversion, luminescence | inhibition, % at 5 µM | hit rate 20% among 96,000 | AID 777;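 active = blocking of liver enzyme CYP2C9 beyond about 50% at 5 µM, limit read from the data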
# Measles CPE – protection of cells from measles virus | Measles virus-infected cells, CPE protection, absorbance | protection (pct of control), % at 4 µM | hit rate 1.5% among 140,000; in the data active = protection mostly above about 24%, no sharp cut-off; inactive = mostly below about 26%
# CYP2C19 act – cytochrome P450 2C19 (human) activation; P33261; recombinant CYP2C19, luciferin-H EGE luminescence; active compounds read high; 0 = fully inhibited enzyme, 1 = untreated enzyme; activation factor at 5 µM; 96,000 tested, under 10 active;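 active = activation factor of at least 2 at 5 µM in the primary screen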;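 note: 0 = wells with 2.5 mM tranylcypromine and 1 = vehicle-only wells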
# * hit, by the source's call; · = no result shown.
SMILES,CYP2C9 act,CYP2C19 inhib,CYP2C9 inh,Measles CPE,CYP2C19 act
Cc1ccccc1Cc1c(C)nc2ncnn2c1C,0.8,32,21,17,0.7
COc1ccccc1NC(=O)CSc1nnc(-c2ccncc2)n1CC1CCCO1 (configuration not stated),0.9,2,10,15,1
CCC(C)Oc1ccccc1C1CC(=O)NC2=C1C(=O)CCC2 (configuration not stated),1,2,-4,9,1
Cc1ccc(S(=O)(=O)N(C(=O)c2ccncc2)c2ccc(OC(=O)c3ccncc3)c3ccccc23)c(C)c1,0,97*,99*,5,0
COc1ccc(OC)c2[nH]c(=O)c(CCNC(=O)C(C)C)cc12,1.2,15,-16,14,0.8
COCCNC(=O)C(C)OC(=O)c1cc2occc2n1C (configuration not stated),0.2,4,80*,23,1
CCOc1ccc(NC(=O)Cn2nnc(-c3ccccc3NC(=O)C3CC3)n2)cc1,0.6,82*,36,8,0.2
COc1ccc(Sc2nc3ccccc3n3c(C(F)(F)F)nnc23)cc1,1.1,8,-15,5,0.9
Cc1ccccc1N(C(=O)Cn1nnc(-c2cccs2)n1)C(C(=O)NCCC(C)C)c1ccco1 (configuration not stated),0.2,60*,84*,9,0.4
Nc1nc2c3ccccc3nc(Cc3ccccc3)n2n1,0.7,55*,32,14,0.5
Cn1cccc1-c1nc2ccc(NC(=O)c3cccs3)cc2[nH]1,0.2,73*,78*,15,0.3
COc1ccc(/C=C/C(=O)Nc2cc(C(F)(F)F)ccc2Cl)cc1,2*,9,-103,21,0.9
COc1ccc(-c2cc(=O)oc3cc(OC(=O)C4CCCCC4)ccc23)cc1,·,·,·,6,·
O=C(COC(=O)c1ccccn1)NCCCc1ccccc1,0.8,38,16,14,0.6
O=c1oc2ccccc2c2c1ncn2C1CCCCC1,0.8,16,16,38*,0.8
COc1ccc(NC(=O)C2CCCCN2CC(=O)OCc2ccccc2)cc1OC (configuration not stated),0.4,67*,62*,2,0.3
Cc1cccc(NC(=O)C2c3ccccc3C(=O)N3CCc4ccccc4C23)n1 (configuration not stated),0.6,28,41,4,0.7
CCOC(=O)c1c(C)oc(NC(=O)COc2ccc(Cl)cc2C)c1C#N,0.4,13,56*,6,0.9
Cn1c(N2CCOCC2)nc(-c2ccccc2)c1-c1ccccc1,2*,6,-98,11,0.9
Cc1cc(Cl)c(OCCN2C(=O)NC(C)(C)C2=O)c(Br)c1,0.9,98*,14,35,0
Cc1ccc(N(CC(=O)NCc2ccccc2Cl)S(=O)(=O)c2cccs2)cc1,0.3,64*,65*,5,0.4
COc1ccc2c(Cl)c(C(N)=O)sc2c1,1.2,2,-17,7,1
N#CCC1c2ccccc2CCN1C(=O)Nc1ccc(Cl)cc1 (configuration not stated),0.7,55*,34,16,0.5
CCOC(=O)N1CCC(N2Cc3cccc(C(=O)NCc4ccc(C)cc4)c3C2=O)CC1,0.3,25,70*,3,0.8
COc1ccc(N2CCN(S(=O)(=O)c3cccc(C(F)(F)F)c3)CC2)cc1,0.8,61*,16,18,0.4
SMILES,CYP2C9 act,CYP2C19 inhib,CYP2C9 inh,Measles CPE,CYP2C19 act
CCOC(=O)CSc1n[nH]c(-c2cccnc2)n1,1.1,-13,-14,32,1.1
NNC(=O)[C@H]1C[C@@H]1c1ccccc1,·,·,·,20,·
CCCS(=O)(=O)n1nc(-c2ccc(Br)cc2)cc1N,0.1,68*,86*,7,0.3
O=C(CCN1C(=O)c2ccccc2S1(=O)=O)Nc1ccc2c(c1)OCCO2,0.4,48,59*,-1,0.5
O=C(O)c1sc2cc(C(F)(F)F)cnc2c1-c1ccccc1,1.1,-3,-10,15,1
COc1ccc(N2CCN(C(=O)c3cc4c(-c5cccc(OC)c5)nn(C)c4s3)CC2)cc1,0.5,23,51*,12,0.8
Cc1ccc(S(=O)(=O)N2CCN(S(=O)(=O)c3ccccc3)C2)cc1,0.4,56*,57*,3,0.4
CCCC/C(C)=N/NC(=O)c1cn(-c2ccccc2)nc1-c1ccccc1,·,·,·,9,·
O=C(Cc1ccc(Cl)cc1)Nc1ccccc1CO,0.9,55*,6,3,0.4
Cc1nc2cc(NC(=O)CCS(=O)(=O)c3ccccc3)ccc2s1,·,·,·,10,·
CCSc1nnc(NC(=O)COc2ccccc2)s1,0.2,53*,76*,10,0.5
O=C(c1cc2ccccc2oc1=O)N1CCN(c2ncccn2)CC1,1,87*,4,3,0.1
Cc1c(Cl)cnc(NC(=O)COC(=O)c2cc3c(s2)CCC(C)C3)c1Cl (configuration not stated),·,·,·,8,·
Cc1cccc(OCC(=O)Nc2ccccc2C(F)(F)F)c1,·,·,·,16,·
CCN1C(=O)NC2C1N(S(C)(=O)=O)CCN2S(C)(=O)=O (configuration not stated),1.1,-4,-7,3,1
CCc1ccccc1NC(=O)C(Cc1cccc(OC)c1OC)c1nn[nH]n1 (configuration not stated),0.5,0,50*,9,1
CCOC(=O)CN1C(=O)N[C@H](c2ccc(Br)cc2)C(C(C)=O)=C1C,·,·,·,9,·
CCn1c(SCC(=O)Nc2ccc(C(=O)OC)cc2)nc2cccnc21,·,·,·,4,·
O=C(CSCC(=O)N1CCCCC1)Nc1nc(-c2ccccc2)c(-c2ccccc2)s1,·,·,·,9,·
Nc1c(NCc2ccccc2)c2ccccc2oc1=O,0.3,97*,73*,3,0
COc1ccc(Cl)cc1NC(=S)NCCSc1ccc(C)cc1,·,·,·,3,·
CCN(CC)C(=O)c1c(Cl)nc(C)c([N+](=O)[O-])c1C,·,·,·,27,·
COc1ccc(CNc2oc(Cc3cccc4ccccc34)nc2C#N)cc1,0,79*,96*,6,0.2
O=C(NCc1ccc2c(c1)OCO2)c1nn(-c2ccccc2)c(=O)c2ccccc12,0.1,87*,94*,28,0.1
O=C(CSc1cccs1)Nc1cccc2ccccc12,·,·,·,22,·
SMILES,CYP2C9 act,CYP2C19 inhib,CYP2C9 inh,Measles CPE,CYP2C19 act
CCOC(=O)c1ccc(-n2[nH]c(-c3ccccc3)cc2=O)cc1,0.7,-13,32,7,1.1
CC(C)CC(NS(=O)(=O)c1ccccc1)C(=O)O (configuration not stated),0.8,14,18,9,0.9
CCC(C)(C)n1nnnc1C(c1cc2cc(C)ccc2[nH]c1=O)N1CCCC1 (configuration not stated),0.8,1,17,6,1
CN(Cc1ccco1)S(=O)(=O)c1ccc2c(c1)CCN2C(=O)CCC(=O)O,·,·,·,11,·
CS(=O)(=O)Cc1nc2ccccc2oc1=O,0.6,64*,45,1,0.4
CCn1nccc1C(=O)Nc1cc(Cl)ccc1Cl,1.1,3,-10,7,1
